Bioassay records as filed in PubChem BioAssay.
HT1080 IDH1KD tx = kills HT-1080 cells with IDH1 knockdown; HT-1080 IDH1 knockdown viability, ATP luminescence, 48 h; Potency, µM (doses to about 46.1 µM), for inactives: at the top dose activity, negative = toxicity, usual class: cytotoxic; 360,000 tested, 2% active;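 further: potency means the concentration at half of the fitted maximal effect; 0% = DMSO wells and -100% = cell-free medium wells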
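In this qHTS, HT-1080 cells depleted of IDH1 are exposed for 48 h at 37 °C to compound titrations. Toxicity is scored from CellTiter-Glo luminescence, with DMSO as full viability and medium alone as none.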
IL1B secr inh = inhibitors of inflammasome signaling (IL-1 beta secretion) | THP-1 LPS/ATP IL-1B secretion, AlphaLISA, 16 h; hits give low values | activity change, % at 57.5 µM | 360,000 tested, 4.7% active; in the data active means activity change below about -50%; inconclusive means mostly about -30% to -49%
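Secreted IL-1B measured by AlphaLISA bead assay after 16 h compound exposure of THP-1 cells; compounds (final up to 57.5 uM) added 1 h before LPS (250 ng/mL) and ATP (1.25 mM) stimulation; lower signal means less secretion.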
DT40 TDP1 no CPT = qHTS for Inhibitors of human tyrosyl-DNA phosphodiesterase 1 (TDP1): qHTS in cells in absence of CPT; DT40 Tdp1-/- hTDP1 cells, no CPT, ATP luminescence, 48 h; Potency, µM (highest dose often 46.2 µM), without a hit: top-dose activity change, negative = growth inhibition, usual class: inhibitors; 420,000 tested, 15% active; further: potency means the concentration at half of the fitted maximal effect; nearly all actives have a fitted effect of over 55% in size
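No-CPT arm: Tdp1-/-;hTDP1 DT40 cells (400/well) plus compounds, incubated ≥48 hr at 37 °C. Readout CellTiter-Glo luminescence.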
HT1080-NT tox = kills 2HG-producing HT-1080-NT fibrosarcoma cells. HT-1080-NT fibrosarcoma viability, CellTiter-Glo ATP luminescence, 48 h. Potency, µM (titrated, usually from 46.1 µM), inactives show top-dose activity, negative = less viability, hits mostly cytotoxic. 360,000 tested, 1.6% active;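 further: NT is the 2HG producing partner of a matched IDH1 knockdown line; potency means the concentration at half of the fitted maximal effect; 0% = DMSO-treated cells and -100% = media-only wells without cells; nearly all actives have a fitted effect of over 55% in size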
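Viability by CellTiter-Glo luminescence after 48 h compound exposure at 37C of HT-1080-NT cells (750/well, RPMI, 5% FBS). % activity scaled between DMSO wells and medium-only wells, then curve-fitted and categorized by curve class.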
TDP1 cell CPT = DT40-hTDP1 cell growth loss with CPT | chicken DT40 Tdp1-/-;hTDP1 cells + 20 nM CPT, ATP luminescence, 48 h | AID 686979 | 420,000 tested, 12% active | Potency, µM (highest dose often 46.2 µM), inactives show at the top dose activity change, negative = growth inhibition, actives largely listed as inhibitors; further: potency means the concentration at half of the fitted maximal effect; nearly all actives have a fitted effect of over 55% in size
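Cell growth measured by CellTiter-Glo luminescence after a minimum 48 h, 37 C compound exposure with 20 nM CPT in Tdp1-knockout DT40 cells stably expressing hTDP1, seeded 400/well; qHTS titration format.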
* = called active by the depositor; ? = inconclusive; · = no result given. Compounds with a hit are over-represented: about 19% of the library has one in this group of screens. Unless noted, the call rests on the fitted dose curve; in most records, active means well fitted curve in the direction sought with a large enough effect; inconclusive means small, poorly fitted or top-dose-only effect, or another doubt; inactive means no such curve, though single readings can be large; an effect the other way counts as inactive or inconclusive. Unless noted, on the % scale 0 is the no-effect control and ±100 the full control effect.

SMILES	HT1080 IDH1KD tx	IL1B secr inh	DT40 TDP1 no CPT	HT1080-NT tox	TDP1 cell CPT
COC(=O)C(C)Nc1cccc(Br)c1 (stereo unspecified)	2%	5	1%	0%	-1%
Oc1c(C(Nc2ccccn2)c2cccnc2)cc(Cl)c2cccnc12 (stereo unspecified)	?	44	5.2µM*	?	4.6µM*
CCc1ccc(-c2cn3c(n2)sc2cc(C(=O)NC4CCCCC4)ccc23)cc1	·	·	6.5µM*	·	3.7µM*
CCCN1CN(Cc2ccco2)c2nc3ccccc3n2C1	-7%	2	?	-8%	15µM*
Cc1cccc(NC(=O)Cn2c(=O)n(Cc3ccc4c(c3)OCO4)c(=O)c3oc4ccccc4c32)c1C	·	·	7.3µM*	·	7.3µM*
O=C(Nc1ccccc1C(=O)N1CCCCC1)NC1CCCCC1	10%	-7	-21%	13%	2%
CCOc1cc(CNS(=O)(=O)c2ccc3c(c2)CC(=O)N3C)cc(OCC)c1OCC	7%	32	23%	-1%	0%
NC(Cc1ccc(C(F)(F)F)cc1)c1csc(NC(=O)NCCc2ccccc2)n1 (stereo unspecified)	18µM*	-101*	13µM*	23µM*	12µM*
NS(=O)(=O)c1ccc(NC(=O)/C=C/c2cn(-c3ccccc3)nc2-c2cccc(Cl)c2)cc1	?	14	29µM*	?	?
CCOC(=O)c1[nH]cnc1C(=O)Nc1ccccc1	15%	0	-1%	23%	5%
O=C(c1cc(S(=O)(=O)N2CCC3(CC2)OCCO3)ccc1F)N1CCCCC1	0%	-60*	13%	-1%	-7%
N#CC1(c2ccccc2)CCCN1C(=O)c1ccc(Br)o1 (stereo unspecified)	-19%	-14	-23%	2%	-11%
CCCN(CCC)CCCNC(=O)c1cc2c(=O)[nH]c3ccccc3c2s1	-15%	-73*	-6%	-29%	35%
O=S(=O)(c1ccc2c(c1)OCCO2)N1CCN(c2ncnc3sccc23)CC1	?	-25	2.3µM*	-24%	5.2µM*
CCc1ccc(OCC(=O)Nc2cc3oc4ccccc4c3cc2OC)c(Br)c1	·	·	-14%	·	-5%
CC(NC1=CC(=O)c2cccnc2C1=O)C(O)c1ccccc1 (stereo unspecified)	6.5µM*	-100*	3.3µM*	18µM*	1.5µM*
CC(C)C1C(=O)N(Cc2cn(CCC3OCCO3)nn2)CCS(=O)(=O)N1Cc1ccc(-c2ccc(F)nc2)cc1 (stereo unspecified)	1%	8	16µM*	1%	?
CC1(C)Cc2c(cnn2-c2cccc(F)c2)C(NC(=O)CSc2ccccn2)C1 (stereo unspecified)	12%	-26	?	0%	?
O=c1[nH]c2cc3c(cc2cc1CN(Cc1nnnn1CC1CCCO1)C1CCCC1)OCO3 (stereo unspecified)	-2%	3	13µM*	-4%	?
O=C(Nc1ccc(N2CCOCC2)cc1)c1cc2c(s1)CCCC2	?	-79*	?	-11%	?
CCc1nnc(NC(=O)CN2C(=O)NC3(CC(C)CC(C)(C)C3)C2=O)s1 (stereo unspecified)	1%	41	1%	6%	-12%
COc1ccc(/C=C/c2nnc(NC(=O)CSc3ccc(Cl)cc3)s2)cc1	-11%	7	16µM*	0%	6.5µM*
Cc1ccc2cc(CN(Cc3cccs3)Cc3nnnn3CC3CCCO3)c(=O)[nH]c2c1 (stereo unspecified)	-30%	?	?	-22%	?
COc1ccc(-c2nc3sc(CCNC(=O)Cc4ccccc4)c(C)n3n2)cc1	·	·	21µM*	·	15µM*
O=C(Nc1ccc(Br)cn1)c1cccc(C(=O)Nc2ccc(Br)cn2)c1	-4%	40	?	-4%	?
CCn1cc(C(=O)N2CCN(c3ccccc3F)CC2)c(=O)c2cc(S(=O)(=O)N(C)C)ccc21	·	·	?	·	-28%
CCOC(=O)C1=CCN(S(=O)(=O)c2ccccc2Cl)C1c1cccc(C)c1 (stereo unspecified)	-1%	35	?	2%	?
